Hit rate of the full screen: of about 5,500 compounds, about 2,000 (36%) were called active. Not shown: some 18% with an inconclusive outcome. Rule as the data show it: active = normalized growth mostly below about 0.91 (no sharp cut-off); inconclusive = no clear call, values can overlap the other calls; inactive = mostly above about 0.92. Some of the results follow.
Experiment: chemical genetic growth profiling, strain panel (AID 1159580);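 also: tested at 20 µM; growth read once vehicle control cultures reached saturation at 30 °C; 1 = growth at the plate median or of vehicle wells; lower values mean less growth of the strain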
Conditions: growth OD

Measured: normalized growth

CCCCCC(O)C1C(=O)OC(C)C(O)/C=C/C=C/C=C/C=C/C=C(\C)C(O)CC(O)CC(O)CC(O)CC(O)CC(O)CC1O (configuration not stated)
inactive: S. cerevisiae deletion strains, locus YJR075W, strain HOC1, active compounds read low 0.994 | S. cerevisiae deletion strains, locus YKL009W, strain mrt4, active compounds read low 0.999 | S. cerevisiae deletion strains, locus YKL068W, active compounds read low 1.03 | S. cerevisiae deletion strains, locus YKL085W, strain MDH1 (second series), active compounds read low 0.975 | S. cerevisiae deletion strains, locus YKL085W, strain MDH1, active compounds read low 0.975 | S. cerevisiae deletion strains, locus YKL160W, strain elf1, active compounds read low 1.01 | S. cerevisiae deletion strains, locus YKL190W, strain CNB1, active compounds read low 1.01 | S. cerevisiae deletion strains, locus YKR001C, strain vps1, active compounds read low 1.03 | S. cerevisiae deletion strains, locus YKR026C, strain gcn3, active compounds read low 0.966 | S. cerevisiae deletion strains, locus YKR091W, strain srl3, active compounds read low 0.995 | S. cerevisiae deletion strains, locus YLL001W, strain dnm1, active compounds read low 1.01 | S. cerevisiae deletion strains, locus YLL026W, active compounds read low 0.982 | S. cerevisiae deletion strains, locus YLL041C, strain sdh2, active compounds read low 0.994 | S. cerevisiae deletion strains, locus YLR027C, strain aat2, active compounds read low 0.983 | S. cerevisiae deletion strains, locus YLR039C, strain RIC1, active compounds read low 1.08 | S. cerevisiae deletion strains, locus YLR058C, strain SHM2, active compounds read low 1.01 | S. cerevisiae deletion strains, locus YLR102C, strain apc9, active compounds read low 1.02 | S. cerevisiae deletion strains, locus YLR113W, strain HOG1, active compounds read low 0.951 | S. cerevisiae deletion strains, locus YLR221C, strain rsa3, active compounds read low 1 | S. cerevisiae deletion strains, locus YLR258W, strain gsy2, active compounds read low 0.991 | S. cerevisiae deletion strains, locus YLR262C, strain YPT6 (second series), active compounds read low 0.997 | S. cerevisiae deletion strains, locus YLR262C, strain YPT6, active compounds read low 1.09 | S. cerevisiae deletion strains, locus YLR268W, strain sec22, active compounds read low 1.02 | S. cerevisiae deletion strains, locus YLR320W, strain mms22, active compounds read low 0.992 | S. cerevisiae deletion strains, locus YLR330W, strain CHS5, active compounds read low 1.01 | S. cerevisiae deletion strains, locus YLR342W, strain FKS1 (second series), active compounds read low 1.06 | S. cerevisiae deletion strains, locus YLR342W, strain FKS1, active compounds read low 0.983 | S. cerevisiae deletion strains, locus YLR357W, strain rsc2, active compounds read low 0.972 | S. cerevisiae deletion strains, locus YLR370C, strain arc18, active compounds read low 0.982 | S. cerevisiae deletion strains, locus YLR371W, strain rom2, active compounds read low 1.02 | S. cerevisiae deletion strains, locus YLR384C, strain iki3, active compounds read low 0.985 | S. cerevisiae deletion strains, locus YLR418C, strain cdc73, active compounds read low 1.02 | S. cerevisiae deletion strains, locus YML016C, strain PPZ1, active compounds read low 1.01 | S. cerevisiae deletion strains, locus YML032C, strain rad52, active compounds read low 1.04 | S. cerevisiae deletion strains, locus YML120C, strain ndi1, active compounds read low 1 | S. cerevisiae deletion strains, locus YML124C, strain tub3, active compounds read low 1.02 | S. cerevisiae deletion strains, locus YMR058W, strain fet3, active compounds read low 0.997 | S. cerevisiae deletion strains, locus YMR078C, strain ctf18, active compounds read low 1.03 | S. cerevisiae deletion strains, locus YMR125W, strain sto1, active compounds read low 0.959 | S. cerevisiae deletion strains, locus YMR129W, active compounds read low 0.977 | S. cerevisiae deletion strains, locus YMR205C, strain PFK2, active compounds read low 0.955 | S. cerevisiae deletion strains, locus YMR223W, strain ubp8, active compounds read low 1.03 | S. cerevisiae deletion strains, locus YMR231W, strain pep5, active compounds read low 1 | S. cerevisiae deletion strains, locus YMR263W, strain SAP30, active compounds read low 1.01 | S. cerevisiae deletion strains, locus YMR307W, strain GAS1, active compounds read low 1.12 | S. cerevisiae deletion strains, locus YNL067W, strain RPL9B, active compounds read low 1.01 | S. cerevisiae deletion strains, locus YNL071W, strain lat1, active compounds read low 0.996 | S. cerevisiae deletion strains, locus YNL128W, strain TEP1, active compounds read low 0.998 | S. cerevisiae deletion strains, locus YNL153C, strain GIM3, active compounds read low 0.994 | S. cerevisiae deletion strains, locus YNL183C, strain NPR1, active compounds read low 0.928 | S. cerevisiae deletion strains, locus YNL209W, strain ssb2, active compounds read low 0.997 | S. cerevisiae deletion strains, locus YNL233W, strain BNI4, active compounds read low 1 | S. cerevisiae deletion strains, locus YNL248C, strain rpa49, active compounds read low 1.01 | S. cerevisiae deletion strains, locus YNL250W, strain rad50, active compounds read low 1 | S. cerevisiae deletion strains, locus YNL271C, strain bni1, active compounds read low 1.02 | S. cerevisiae deletion strains, locus YNL298W, strain CLA4, active compounds read low 1.02 | S. cerevisiae deletion strains, locus YNL307C, strain MCK1, active compounds read low 1.06 | S. cerevisiae deletion strains, locus YNL322C, strain KRE1 (second series), active compounds read low 0.989 | S. cerevisiae deletion strains, locus YNL322C, strain KRE1, active compounds read low 1.01 | S. cerevisiae deletion strains, locus YNR049C, strain mso1, active compounds read low 0.984 | S. cerevisiae deletion strains, locus YNR052C, strain pop2, active compounds read low 1.02 | S. cerevisiae deletion strains, locus YOL006C, strain TOP1, active compounds read low 1.01 | S. cerevisiae deletion strains, locus YOL012C, strain htz1 1.12 | S. cerevisiae deletion strains, locus YOL147C, strain pex11, active compounds read low 1.02 | S. cerevisiae deletion strains, locus YOR001W, strain rrp6, active compounds read low 1 | S. cerevisiae deletion strains, locus YOR061W, strain CKA2, active compounds read low 1.01 | S. cerevisiae deletion strains, locus YOR069W, strain VPS5, active compounds read low 0.999 | S. cerevisiae deletion strains, locus YOR070C, strain gyp1, active compounds read low 0.989 | S. cerevisiae deletion strains, locus YOR080W, strain dia2, active compounds read low 0.976 | S. cerevisiae deletion strains, locus YOR083W, strain WHI5, active compounds read low 1.01 | S. cerevisiae deletion strains, locus YOR106W, strain vam3, active compounds read low 1.01 | S. cerevisiae deletion strains, locus YOR136W, strain idh2, active compounds read low 1.03 | S. cerevisiae deletion strains, locus YOR144C, strain elg1, active compounds read low 1.03 | S. cerevisiae deletion strains, locus YOR184W, strain ser1, active compounds read low 1.06 | S. cerevisiae deletion strains, locus YOR231W, strain MKK1, active compounds read low 0.954 | S. cerevisiae deletion strains, locus YOR265W, strain rbl2, active compounds read low 0.995 | S. cerevisiae deletion strains, locus YOR270C, strain vph1, active compounds read low 1.01 | S. cerevisiae deletion strains, locus YOR290C, strain snf2, active compounds read low 0.995 | S. cerevisiae deletion strains, locus YOR316C, strain cot1, active compounds read low 1.02 | S. cerevisiae deletion strains, locus YPL051W, strain arl3, active compounds read low 0.996 | S. cerevisiae deletion strains, locus YPL055C, strain LGE1, active compounds read low 1.01 | S. cerevisiae deletion strains, locus YPL078C, strain atp4, active compounds read low 1.01 | S. cerevisiae deletion strains, locus YPL106C, strain sse1, active compounds read low 0.987 | S. cerevisiae deletion strains, locus YPL240C, strain hsp82, active compounds read low 1.02 | S. cerevisiae deletion strains, locus YPL241C, strain CIN2, active compounds read low 1.01 | S. cerevisiae deletion strains, locus YPL256C, strain CLN2, active compounds read low 0.975 | S. cerevisiae deletion strains, locus YPR119W, strain clb2, active compounds read low 1.02 | S. cerevisiae deletion strains, locus YPR141C, strain kar3, active compounds read low 1.03 | S. cerevisiae deletion strains, locus YPR163C, strain tif3, active compounds read low 1.02 | S. cerevisiae deletion strains, locus YPR167C, strain met16, active compounds read low 1.02 | S. cerevisiae deletion strains, strain wtn01, active compounds read low 1.01 | S. cerevisiae strains, strain wild type, active compounds read low 1.01

Reference: PubChem BioAssay AID1159580 (chemical genetic matrix, 2015)
